Measured values published in PubChem BioAssay (Tox21).
Inconclusive results are not listed. Where a call stands in place of a potency, no number is given. Calls of active or inactive are those of the source. Calls follow the shape of the dose curve; as a rule, active = well fitted curve in the direction sought with a large enough effect in the repeat runs; inconclusive = weak or mixed curves; inactive = no such curve, though single readings can be large; an effect the other way counts as inactive or inconclusive. Positions of bridges follow the written chain, without caps; N, C: chain ends. Where a SMILES comes first, the peptide text is derived from it. Non-standard residues stand in square brackets, D forms with d. Residues, ends and D or L forms follow the SMILES beside them. hArg = N=C(N)NCCCC[C@H](N)C(=O)O; Mpa = O=C(O)CCS

Assay: A CellTox Green Cytotoxicity Assay to monitor cytotoxicity in HepG2 cells - 40 hour (AID 1224879); also: nearly all actives have a fitted effect of over 40% in size; also: potency is read from the fitted curve at half-maximal effect
Conditions: CellTox Green fluorescence; series mostly up to 76.8 µM
Method in brief: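 Real-time, homogeneous cytotoxicity readout: dead-cell DNA staining by CellTox Green in HepG2 monolayers, fluorescence measured at timed intervals up to 40 h of continuous compound exposure.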

| Compound | Potency | cytotoxicity increase |
| --- | --- | --- |
| COc1ccc2c(c1)c1c3n2CCN(C)C3=NCC1 | inactive |  |
| Cn1c(=O)c2[nH]c(Br)nc2n(C)c1=O | inactive |  |
| CC(=O)C1C(=O)C=C(C)OC1=O (centres undefined) | inactive |  |
| CN(C)CCN(C)CCO | inactive |  |
| CC(C)C1OCCN1CCOC(=O)NCCCCCCNC(=O)OCCN1CCOC1C(C)C (centres undefined) | inactive |  |
| CC(=O)O[C@H]1C[C@@H]2CC[C@@]1(C)C2(C)C | inactive |  |
| CN1C[C@@H]2C[C@H]1CN2c1cc2c(cc1F)c(=O)c(C(=O)O)cn2C1CC1 |  | 4.83% [at 15.8 µM] (inactive) |
| CC1(C)CC(OC(=O)CCCCCCCCC(=O)OC2CC(C)(C)NC(C)(C)C2)CC(C)(C)N1 |  | -12% [at 15.8 µM] (inactive) |
| C=Cc1ccc(C(C)(C)C)cc1 | inactive |  |
| CCOc1ccccc1OCC1CNCCO1 (centres undefined) | inactive |  |
| N[C@@H](Cc1ccc(O)cc1)C(=O)O |  | -8.31% [at 6.97 µM] (inactive) |
| O=C(CCCCC(=O)Nc1c(I)cc(I)c(C(=O)O)c1I)Nc1c(I)cc(I)c(C(=O)O)c1I | inactive |  |
| O=C1NC(c2ccccc2)(c2ccccc2)C(=O)N1COP(=O)(O)O | inactive |  |
| OCCN1CCOCC1 | inactive |  |
| CC(C)c1ccc(C=O)cc1 | inactive |  |
| COc1c2occc2c(OC)c2c(=O)cc(C)oc12 | inactive |  |
| CCCCOCCOC(=O)COc1ccc(Cl)cc1Cl | inactive |  |
| CCC(C(=O)OCCN1CCOC(c2ccccc2)C1C)c1ccccc1 (centres undefined) | inactive |  |
| C=C(C)[C@@H]1CC=C(C)CC1 | inactive |  |

| Compound | Potency | cytotoxicity increase |
| --- | --- | --- |
| CC(=O)CC(=O)Nc1ccc(C)cc1C | inactive |  |
| c1ccc2cnccc2c1 | inactive |  |
| CN(C)CCOC(=O)C(c1ccccc1)C1(O)CCCC1 (centres undefined) | inactive |  |
| NCc1ccc(S(N)(=O)=O)cc1 | inactive |  |
| COc1cc(/C=C/C(N)=O)cc(OC)c1OC | inactive |  |
| NC(=O)[C@@H]1CSSCCC(=O)N[C@@H](CCCCN=C(N)N)C(=O)NCC(=O)N[C@@H](CC(=O)O)C(=O)N[C@@H](Cc2c[nH]c3ccccc23)C(=O)N2CCC[C@H]2C(=O)N1 ([Mpa][hArg]GDWPC-NH2; disulfide 1-7) | inactive |  |
| O=C1c2ccccc2C(=O)c2cc(Cl)ccc21 |  | 1.15% [at 6.97 µM] (inactive) |
| Fc1ccccc1 | inactive |  |
| CC(C)(CO)C(O)C(=O)NCCCO (centres undefined) | inactive |  |
| CC(=O)c1cc(C)oc1C | inactive |  |
| COc1cc(OC)nc(O[C@H](C(=O)O)C(OC)(c2ccccc2)c2ccccc2)n1 | inactive |  |
| CCO | inactive |  |
| C=C(C)c1cccc(C(C)(C)N=C=O)c1 | inactive |  |
| C=CC/C=C/C | inactive |  |
| CCCCCCCCCOC(=O)CCCCC(=O)OCCCCCCC | 24.5 µM (active) |  |
| CC(=O)N[C@@H](CO)C(=O)N[C@@H](CC(=O)O)C(=O)N[C@@H](CCCCN)C(=O)N1CCC[C@H]1C(=O)O (Ac-SDKP-OH) | inactive |  |
| CCC/C=C(\C=O)CC | inactive |  |
| CC(C)OC(=O)CCC(=O)OC(C)C | inactive |  |

Assay: qHTS RealTime-Glo MT Cell Viability Assay in HEK293 cells - 0 hour (AID 1224880); also: top concentration of the series differs between compounds; nearly all actives have a fitted effect of over 45% in size
Conditions: RealTime-Glo luminescence; series mostly up to 76.8 µM
Method in brief: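 Nonlytic bioluminescent viability monitoring. HEK293 at 600 cells/well with reagent; 5 h settle; compound transfer by pintool; plates held at 37 C and read at set time points.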

| Compound | Potency | activity change, negative = cytotoxicity |
| --- | --- | --- |
| COc1ccc2c(c1)c1c3n2CCN(C)C3=NCC1 | inactive |  |
| Cn1c(=O)c2[nH]c(Br)nc2n(C)c1=O | inactive |  |
| CC(=O)C1C(=O)C=C(C)OC1=O (centres undefined) | inactive |  |
| CN(C)CCN(C)CCO | inactive |  |
| CC(C)C1OCCN1CCOC(=O)NCCCCCCNC(=O)OCCN1CCOC1C(C)C (centres undefined) | inactive |  |
| CC(=O)O[C@H]1C[C@@H]2CC[C@@]1(C)C2(C)C | inactive |  |
| CN1C[C@@H]2C[C@H]1CN2c1cc2c(cc1F)c(=O)c(C(=O)O)cn2C1CC1 |  | -2.3% [at 15.8 µM] (inactive) |
| CC1(C)CC(OC(=O)CCCCCCCCC(=O)OC2CC(C)(C)NC(C)(C)C2)CC(C)(C)N1 |  | 17.6% [at 15.8 µM] (inactive) |
| C=Cc1ccc(C(C)(C)C)cc1 | inactive |  |
| CCOc1ccccc1OCC1CNCCO1 (centres undefined) | inactive |  |
| N[C@@H](Cc1ccc(O)cc1)C(=O)O |  | 4.85% [at 6.97 µM] (inactive) |
| O=C(CCCCC(=O)Nc1c(I)cc(I)c(C(=O)O)c1I)Nc1c(I)cc(I)c(C(=O)O)c1I | inactive |  |
| O=C1NC(c2ccccc2)(c2ccccc2)C(=O)N1COP(=O)(O)O | inactive |  |
| OCCN1CCOCC1 | inactive |  |
| CC(C)c1ccc(C=O)cc1 | inactive |  |
| COc1c2occc2c(OC)c2c(=O)cc(C)oc12 | inactive |  |
| CCCCOCCOC(=O)COc1ccc(Cl)cc1Cl | inactive |  |
| CCC(C(=O)OCCN1CCOC(c2ccccc2)C1C)c1ccccc1 (centres undefined) | inactive |  |
| C=C(C)[C@@H]1CC=C(C)CC1 | inactive |  |

| Compound | Potency | activity change, negative = cytotoxicity |
| --- | --- | --- |
| CC(=O)CC(=O)Nc1ccc(C)cc1C | inactive |  |
| c1ccc2cnccc2c1 | inactive |  |
| CN(C)CCOC(=O)C(c1ccccc1)C1(O)CCCC1 (centres undefined) | inactive |  |
| NCc1ccc(S(N)(=O)=O)cc1 | inactive |  |
| COc1cc(/C=C/C(N)=O)cc(OC)c1OC | inactive |  |
| NC(=O)[C@@H]1CSSCCC(=O)N[C@@H](CCCCN=C(N)N)C(=O)NCC(=O)N[C@@H](CC(=O)O)C(=O)N[C@@H](Cc2c[nH]c3ccccc23)C(=O)N2CCC[C@H]2C(=O)N1 ([Mpa][hArg]GDWPC-NH2; disulfide 1-7) | inactive |  |
| O=C1c2ccccc2C(=O)c2cc(Cl)ccc21 |  | 3.49% [at 6.97 µM] (inactive) |
| Fc1ccccc1 | inactive |  |
| CC(C)(CO)C(O)C(=O)NCCCO (centres undefined) | inactive |  |
| CC(=O)c1cc(C)oc1C | inactive |  |
| COc1cc(OC)nc(O[C@H](C(=O)O)C(OC)(c2ccccc2)c2ccccc2)n1 | inactive |  |
| CCO | inactive |  |
| C=C(C)c1cccc(C(C)(C)N=C=O)c1 | inactive |  |
| C=CC/C=C/C | inactive |  |
| CCCCCCCCCOC(=O)CCCCC(=O)OCCCCCCC | inactive |  |
| CC(=O)N[C@@H](CO)C(=O)N[C@@H](CC(=O)O)C(=O)N[C@@H](CCCCN)C(=O)N1CCC[C@H]1C(=O)O (Ac-SDKP-OH) | inactive |  |
| CCC/C=C(\C=O)CC | inactive |  |
| CC(C)OC(=O)CCC(=O)OC(C)C | inactive |  |
